Screening results (PubChem)
Sampled rows, rich in hits. Any-hit rate of the full collection: about 10%.
HP1b chromo inh: HTS for Inhibitors of HP1-beta Chromodomain Interactions with Methylated Histone Tails; AlphaScreen HP1-beta / biotin-H3K9me3 peptide binding; Potency, µM (series often up to 114 µM), for the others: at the highest dose activity change, negative = inhibition, hits mostly inhibitors; actives 0.56% (n = 390,000); AID 540317, 2011; further: nearly all actives have a fitted effect of over 70% in size
Target sequence (P83916 whole entry, looked up): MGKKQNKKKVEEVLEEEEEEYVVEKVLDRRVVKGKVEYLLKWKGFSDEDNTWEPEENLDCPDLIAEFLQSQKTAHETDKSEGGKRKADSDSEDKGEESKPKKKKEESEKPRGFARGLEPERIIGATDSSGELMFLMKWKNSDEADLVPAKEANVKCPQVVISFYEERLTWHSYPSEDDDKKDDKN
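Compound inhibition of the preformed complex between 50 nM HP1-beta and 50 nM biotinylated H3K9me3 peptide was read by AlphaScreen. Buffer was PBS pH 7.4 with 0.01% Tween-20. Incubations ran 30 min at room temperature, with 10 ug/mL donor/acceptor beads.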
L3MBTL1 block: qHTS Assay for the Inhibitors of L3MBTL1; Lethal(3)malignant brain tumor-like protein 1 (Homo sapiens), Q9Y468; AlphaScreen L3MBTL1–H3K9me1 peptide binding; Potency, µM (series often up to 57.1 µM), inactives show at the highest dose activity, negative = inhibition, actives largely listed as inhibitors; actives 0.66% (n = 230,000); further: on the % scale 0 is the no-effect control and ±100 the full control effect; nearly all actives have a fitted effect of over 60% in size
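AlphaScreen assay: L3MBTL1 (50 nM final) was preincubated 30 min at room temperature with biotinylated H3(1-15)K9me1 peptide (75 nM final), then 30 min with library compounds; streptavidin donor and nickel chelate acceptor beads (10 ug/mL final) added, 30 min dark.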
JMJD2A Tudor: qHTS Assay for Inhibitors of JMJD2A-Tudor Domain; AID 504339, 2011; actives 4.4% (n = 390,000); Lysine-specific demethylase 4A (Homo sapiens), O75164; AlphaScreen JMJD2A-Tudor / H3K4me3 peptide binding; Potency, µM (series often up to 114 µM), inactives show at the highest dose activity change, negative = inhibition, hits mostly inhibitors; further: on the % scale 0 is the no-effect control and ±100 the full control effect; nearly all actives have a fitted effect of over 50% in size
GLS inhibitor: qHTS for Inhibitors of Glutaminase (GLS); actives 0.21% (n = 410,000); Potency, µM (top dose mostly 45.5 µM), without a hit: at the top dose activity change, negative = inhibition, actives largely listed as inhibitors; AID 624170, 2012; GLS enzymatic activity, qHTS titration; Glutaminase kidney isoform, mitochondrial (Homo sapiens), O94925; further: on the % scale 0 is the no-effect control and ±100 the full control effect
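Glutamate formation by hKGA was monitored fluorometrically using coupled glutamate oxidase, HRP and Amplex Red. Substrate was added as 1 mM L-glutamine solution; incubation was 30 min at RT after an initial read.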
G9a inh: qHTS Assay for Inhibitors of Histone Lysine Methyltransferase G9a. Potency, µM (titrated, usually from 102 µM), for the others: at the top dose activity, negative = inhibition, hits mostly inhibitors. Histone-lysine N-methyltransferase EHMT2 (Homo sapiens), Q96KQ7. actives 8.8% (n = 350,000). AID 504332, 2011. G9a H3K9 monomethylation, AlphaScreen, 2 h; further: on the % scale 0 is the no-effect control and ±100 the full control effect; nearly all actives have a fitted effect of over 75% in size
Target sequence (Q96KQ7 913-1193 limits assumed): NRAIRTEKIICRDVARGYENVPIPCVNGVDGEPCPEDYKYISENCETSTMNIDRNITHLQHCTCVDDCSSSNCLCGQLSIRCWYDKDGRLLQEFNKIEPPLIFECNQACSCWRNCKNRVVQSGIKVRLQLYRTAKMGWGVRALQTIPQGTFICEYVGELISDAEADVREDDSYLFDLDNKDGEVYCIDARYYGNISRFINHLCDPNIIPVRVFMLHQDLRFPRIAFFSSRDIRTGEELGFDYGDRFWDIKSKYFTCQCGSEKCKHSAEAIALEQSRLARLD
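Chemiluminescent proximity detection of H3K9 monomethylation, read after 10 min bead incubation in the dark. Reaction: 20 nM G9a, 500 nM biotin-H3K9 peptide, 20 uM SAM cofactor, 2 h, room temperature, following 15 min enzyme-compound preincubation.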
BAZ2B block: qHTS Assay for Inhibitors of BAZ2B; Bromodomain adjacent to zinc finger domain protein 2B (Homo sapiens), Q9UIF8; Potency, µM (doses to about 114 µM), inactives show at the top dose activity change, negative = inhibition, hits mostly inhibitors; actives 4.4% (n = 360,000); AlphaScreen BAZ2B-H3K14Ac peptide displacement; AID 504333, 2011; further: on the % scale 0 is the no-effect control and ±100 the full control effect; nearly all actives have a fitted effect of over 60% in size
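BAZ2B 50 nM plus b-H3(5-23)K14Ac 50 nM, PBS pH 7.4/0.01% Tween-20, 30 min RT; compound added (max 110 uM), 30 min RT; streptavidin donor/Ni-chelate acceptor beads 10 ug/mL final, 20 min dark; AlphaScreen read.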
Starred values were filed as active, the others as inactive; ? = inconclusive; . = not tested or not shown; [ ] = another dose, or the depositor's remark. The call rests on the fitted dose curve; in most records, active means well fitted curve in the direction sought with a large enough effect; inconclusive means small, poorly fitted or top-dose-only effect, or another doubt; inactive means no such curve, though single readings can be large; an effect the other way counts as inactive or inconclusive. Potency means the concentration at half of the fitted maximal effect.

SMILES	HP1b chromo inh	L3MBTL1 block	JMJD2A Tudor	GLS inhibitor	G9a inh	BAZ2B block
Cc1ccc(-c2cccc(CN3CCN(C(C)C)C(CCO)C3)c2)o1 (stereo not given)	20%	-13%	-24%	8%	45µM*	-32%
COc1ccc(NC(=O)CSc2nc(-c3cccc(C)c3)[nH]c2-c2ccccc2)cc1OC	-14%	.	?	-15%	?	22µM*
CCOc1cc(/C=N/Nc2ccc(S(=O)(=O)Nc3ccccc3C(=O)O)cc2[N+](=O)[O-])cc(Cl)c1O	.	.	.	2%	.	.
CCc1ccccc1NC(=O)CCNS(=O)(=O)c1ccc2c(c1)CCCC(=O)N2	42%	.	-8%	-13%	-6%[59 µM]	12%[57.1 µM]
CCOc1ccc(N=Cc2c(O)cc(C)oc2=O)cc1	38%	-2%	-21%	4%	-35%	-4%
COc1ccc(CNCCC(c2ccc3c(c2)OCO3)c2ccccc2OC)cc1 (stereo not given)	-2%	.	?	-2%	?	?
O=C(O)c1cc(-c2cc3ccccc3o2)nn1-c1ccccc1	28%	-16%	-9%	0%	45µM*	.
C=CCNC(=S)NNC(=O)COc1cccc(Cl)c1	17%	0%	-7%	4%	25µM*	-5%
Cc1cccc2cc3c(nc12)SC(=NCC1CCCO1)N(Cc1ccco1)C3 (stereo not given)	?	-6%	56µM*	1%	6.3µM*	?
Cc1ccc(NC(=O)CSc2nc3ccccc3nc2Cc2ccccc2)c(C)c1	21%[57 µM]	.	-11%	-1%	-2%[59 µM]	0%
COc1ccc(NC(=O)C2CCCN2c2ccc(OC)c(OC)c2)cc1OC (stereo not given)	23%	-2%	-13%	42%	71µM*	0%
C#CCOc1ccc(/C=C2/C(=O)NN(c3ccc(F)cc3)C2=O)cc1OC	14%	.	-23%	-6%	35µM*	-16%
CCOC(=O)C1=CN(C(=O)OC(C)(C)C)C(CN2C(=O)COCC2=O)C1 (stereo not given)	?	.	-73%	.	.	.
CCOc1ccc(NC(=O)c2cc(S(=O)(=O)N3CCc4ccccc43)ccc2F)cc1	19%	.	-9%	5%	5%[59 µM]	-5%
O=C(O)COc1ccccc1/C=N/NC(=O)CSc1nc2ccccc2s1	31%	.	-6%	3%	71µM*	2%
O=C(Cn1nnnc1-c1ccccc1F)Nc1ccc(F)c(F)c1	19%	.	-14%	-2%	7%[59 µM]	2%
COc1ccc(CNCC(O)COCc2cccs2)cc1 (stereo not given)	-56%	6%	1.6µM*	0%	?	?
Cc1ccc2c(c1)c1c(n2C)C(C(N)=O)CCC1 (stereo not given)	13%	-11%	-18%	3%	40µM*	-29%
COc1cc2ncc3c(-c4ccccc4)nn(CC(=O)NC4CCCCC4)c3c2cc1OC	23%	.	-29%	1%	7%[59 µM]	-11%
CCc1nn(C(CC)C(=O)NCc2ccc(OC)c(OC)c2)c(=O)c2cc3oc(C)cc3n12 (stereo not given)	17%	.	-5%	7%	3%[59 µM]	-26%
COc1cc2c(cc1OC)-c1cc(NCc3ccccn3)nc(=O)n1CC2	10%	?	-24%[11.4 µM]	?	.	28µM*
O=CN/N=C/c1c(O)ccc2ccccc12	54%	-13%	-6%	19%	19%[59 µM]	-1%
CCOC(=O)/C(=N/Nc1ccccc1)N1CCCc2ccccc21	12%	-35%	-22%	44%	?	?
O=C(CN1CCCc2ccccc21)N/N=C/c1c(O)ccc2ccccc12	?	-8%	?	15%	40µM*	-12%
CC1CCc2[nH]c3ccc(C(=O)NCC4CCCO4)cc3c2C1 (stereo not given)	?	-14%	?	7%	45µM*	-38%
SMILES	HP1b chromo inh	L3MBTL1 block	JMJD2A Tudor	GLS inhibitor	G9a inh	BAZ2B block
Cc1ccc(C)c(-n2cc[nH]c2=S)c1	22%	-5%	40µM*	20%	2µM*	7%
Cc1c(N(C)C)nc2ccccc2c1N	14µM*	6%[11.4 µM]	1µM*	5%	?	45µM*
Cc1cccc(NC(=O)C(c2ccccc2)N2Cc3ccccc3C2=O)c1C (stereo not given)	54%	.	-16%	-2%	-2%[59 µM]	-11%
COc1ccccc1C(=O)COC(=O)CCCN=C1NS(=O)(=O)c2ccccc21	10%	6%	-16%	4%	-24%	9%
Cc1nc(-n2nc(C)c(Cc3ccccc3Cl)c2C)sc1C(=O)N1CCCCC1C (stereo not given)	44%	.	-5%	-2%	-20%[59 µM]	-4%
COC(=O)c1cc2sccc2n1Cc1nc(-c2cccc(Br)c2)oc1C	12%	.	-11%	-10%	?	2%
O=C(OCC(=O)N1CCN(C(=O)c2ccco2)CC1)c1cc(-c2ccc(Cl)c(Cl)c2Cl)nc2ccccc12	14%	.	-13%[57.1 µM]	?	79µM*	-6%
CN(CCO)C1=NS(=O)(=O)c2cc([N+](=O)[O-])ccc21	28%	.	-1%	-2%	79µM*	0%
CC(=O)Nc1cccc(NC(=O)Cn2cnc3c2c(=O)n(C)c(=O)n3C)c1	13%	.	-18%	-3%	8%[59 µM]	-3%
COc1ccc(-c2noc(CSc3nnc(-c4ccncc4)n3-c3ccc(C)cc3)n2)cc1OC	38%	.	-34%	3%	-3%[59 µM]	-2%
O=C(NNc1ccccc1C(F)(F)F)c1sccc1Br	52%	2%	-13%	14%	18µM*	-12%
CCOc1ccccc1NC(=O)Nc1cc2c(cc1N1CCCCC1)n(CC)c(=O)n2CC	?	.	?	27%	?	?
COc1cccc(NC(=O)C(=O)NCC(c2cccnc2)N2CCN(c3ccccc3)CC2)c1 (stereo not given)	43%	.	-17%	9%	-18%[59 µM]	?
Cc1ccccc1/C=N\NC(=O)c1ccc(Cn2cccn2)o1	-1%	-2%	56µM*	-21%	2%[59 µM]	1%
O=C(O)[C@H](Cc1ccccc1)N1C(=O)c2ccncc2C1=O	12%	-9%	-8%	8%	-7%[59 µM]	-4%
Cn1cnc([N+](=O)[O-])c1SCCO	27%	3%	-12%	-1%	22µM*	-14%
Cc1cccc(C(=O)Nc2ccc(N3CC=C(c4ccccc4C)CC3)c(C(=O)O)c2)c1	-7%	.	?	-28%	?	45µM*
COc1ccccc1CNC(=O)CSc1nc(C)cs1	40%	7%	-5%	-3%	12%	-2%
COc1ccc(C(CNC(=O)c2cc(SC)ccc2Cl)N(C)C)cc1 (stereo not given)	49%	1%	2%[11.4 µM]	-3%	-9%	0%
